Measured values reported in the supplement of paper PMC10498489.
In all, about 2,300 compounds went through this assay and about 330 (14%) showed activity.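 The calls were made as follows: active = median modified Z-score above 1.96; inactive = 1.96 or below.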 Not all results are given here.

Each compound was assayed on HepG2 Srxn1-GFP reporter cells (+30 nM CDDO-Me) (assay: Srxn1-GFP intensity median modified Z-score relative to plate median; higher = stronger NRF2 / oxidative stress reporter activation, active = hit call of the paper). Conditions: 10 µM; exposure time: 24h.
Method in brief: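 Values give the median, over replicates, of the modified Z-score of GFP intensity on each plate. HepG2 Srxn1-GFP BAC reporter cells were co-treated for 24 h with an NRF2 activator at 30 nM and compound at 10 μM (≤0.1% DMSO) in three replicate plates, then analysed per cell for cytoplasmic GFP on confocal images with at least 100 cells. Scaling used 1.4826 × median absolute deviation.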

SMILES | Srxn1-GFP intensity median modified Z-score
O=c1c2ccccc2[nH]c2ccccc12 | 0.588 (inactive)
N=c1[nH]c(=O)c2ncn(COCCO)c2[nH]1 [euspeclibcmpd586] | 0.00752 (inactive)
C[C@]12CCC(=O)CC1=CCC1C2[C@@H](O)C[C@@]2(C)C1CC[C@]2(O)C(=O)COC(=O)CCC(=O)O (some centres undefined) [euspeclibcmpd152] | -0.766 (inactive)
S=C1SCN(Cc2ccccc2)CN1Cc1ccccc1 [euspeclibcmpd1200] | 10 (active)
CCCCCCCCCCCCCCC(C(=O)OC)C(O)(CC(=O)OC)C(=O)OC (stereo not drawn) [euspeclibcmpd2214] | -0.435 (inactive)
COc1ccc(-c2oc3c(CC=C(C)C)c(O[C@@H]4O[C@H](CO)[C@@H](O)[C@H](O)[C@H]4O)cc(O)c3c(=O)c2O[C@@H]2O[C@@H](C)[C@H](O)[C@@H](O)[C@H]2O)cc1 [euspeclibcmpd2338] | 0.366 (inactive)
C#C[C@]1(O)CCC2C3CCc4cc(O)ccc4C3CC[C@@]21C (some centres undefined) [euspeclibcmpd121] | 0.17 (inactive)
CC(=O)NC(CC(C)C)C(=O)O (centres undefined) [euspeclibcmpd1070] | -0.124 (inactive)
CCC(C)[C@H]1O[C@]2(CC[C@@H]1C)C[C@@H]1C[C@@H](C/C=C(\C)[C@@H](OC3C[C@H](OC)C(O[C@H]4C[C@H](OC)[C@@H](O)[C@H](C)O4)[C@H](C)O3)[C@@H](C)/C=C/C=C3\CO[C@@H]4[C@H](O)C(C)=CC(C(=O)O1)[C@]34O)O2 (some centres undefined) [euspeclibcmpd982] | 0.921 (inactive)
O=C(O)Cc1ccccc1Nc1c(Cl)cccc1Cl [euspeclibcmpd2396] | 0.438 (inactive)
CCCc1nc(C(C)(C)O)c(C(=O)OCc2oc(=O)oc2C)n1Cc1ccc(-c2ccccc2-c2nn[nH]n2)cc1 [euspeclibcmpd716] | -0.529 (inactive)
CCCc1nc(C)c2c(=O)[nH]c(-c3cc(S(=O)(=O)N4CCN(CC)CC4)ccc3OCC)nn12 [euspeclibcmpd760] | -0.393 (inactive)
C[C@H]1c2cccc(O)c2C(=O)C2C(=O)[C@]3(O)C(=O)C(C(N)=O)C(=O)C(N(C)C)[C@@H]3[C@@H](O)[C@@H]21 (some centres undefined) [euspeclibcmpd105] | -1.04 (inactive)
C[C@]12CCC(OC(=O)c3ccccc3)CC1CCc1ccccc12 (some centres undefined) [euspeclibcmpd2434] | 0.0569 (inactive)
CN(N=O)C(=O)N[C@@H]1[C@@H](O)[C@H](O)[C@@H](CO)O[C@@H]1O [euspeclibcmpd271] | 0.0066 (inactive)
NCCc1c[nH]cn1 [euspeclibcmpd147] | 0.0512 (inactive)
COc1c(O)c(C)c(C=CC(C)=CCC=C(C)CCC=C(C)CCC=C(C)CCC=C(C)CCC=C(C)CCC=C(C)CCC=C(C)CCC=C(C)CCC=C(C)C)c(O)c1OC [euspeclibcmpd1853] | -0.0742 (inactive)
COc1cc(C=CC(=O)O)cc(OC)c1O [euspeclibcmpd1663] | -0.0893 (inactive)
C[n+]1cc2c3c(ccc2c2ccc4cc5c(cc4c21)OCO5)OCO3 [euspeclibcmpd10] | 0.32 (inactive)
O=C(O)c1ccccc1Nc1cccc(C(F)(F)F)c1 [euspeclibcmpd370] | 2.94 (active)
COc1ccccc1-c1cc(=O)c2c(OC)cccc2o1 [euspeclibcmpd2107] | 2.2 (active)
COc1ccc(C(=O)NCc2ccc(CN(C)C)cc2)cc1OC | 0.376 (inactive)
COc1ccc([C@@H]2CC(=O)c3c(O)cc(O)cc3O2)cc1O [euspeclibcmpd1483] | 0.0163 (inactive)

SMILES | Srxn1-GFP intensity median modified Z-score
COc1cc2c(cc1OC)-c1c(oc3cc(O)cc(O)c3c1=O)CO2 [euspeclibcmpd2244] | -0.157 (inactive)
CC(=O)OCC(=O)[C@@]1(O)CCC2C3CC=C4CC(=O)C=C[C@]4(C)[C@@]3(Cl)[C@@H](Cl)C[C@@]21C (some centres undefined) [euspeclibcmpd1222] | -0.43 (inactive)
Cc1coc2c1C(=O)C(=O)c1c-2ccc2c1CCCC2(C)C [euspeclibcmpd1647] | 2.22 (active)
CCCCC(CC)CN=C(N)N=C(N)NCCCCCCN=C(N)N=C(N)NCC(CC)CCCC (centres undefined) [euspeclibcmpd2037] | 0.191 (inactive)
COC1C(=O)C(=O)c2c(cc3oc(C(C)=O)c(O)c3c2O)C1=O (centres undefined) [euspeclibcmpd1523] | 0.196 (inactive)
C[n+]1cccc(C(=O)O)c1 [euspeclibcmpd1706] | -0.33 (inactive)
O=C(OC[C@H]1O[C@H](OC(=O)c2cc(O)c(O)c(OC(=O)c3cc(O)c(O)c(O)c3)c2)[C@H](OC(=O)c2cc(O)c(O)c(OC(=O)c3cc(O)c(O)c(O)c3)c2)[C@@H](OC(=O)c2cc(O)c(O)c(OC(=O)c3cc(O)c(O)c(O)c3)c2)[C@@H]1OC(=O)c1cc(O)c(O)c(OC(=O)c2cc(O)c(O)c(O)c2)c1)c1cc(O)c(O)c(OC(=O)c2cc(O)c(O)c(O)c2)c1 [euspeclibcmpd649] | 8.09 (active)
NC(COCc1ccccc1)C(=O)O (centres undefined) [euspeclibcmpd2285] | -0.141 (inactive)
CCC1(O)C=C(OC2CC(N(C)C)C(O)C(C)O2)c2c(cc3c(O)c4c(O)ccc(O)c4c(O)c3c2O)C1C(=O)OC (centres undefined) [euspeclibcmpd1939] | 97.7 (active)
Cc1cc(CC(C)CC(C)(C)C)n(O)c(=O)c1 (centres undefined) [euspeclibcmpd627] | 0.455 (inactive)
C[C@H]1O[C@H](O[C@H]2[C@H](O)[C@@H](O)[C@@H](O[C@H]3[C@H](O)[C@@H](O)C(O)O[C@@H]3CO)O[C@@H]2CO)[C@H](O)[C@@H](O)[C@@H]1N[C@H]1C=C(CO)[C@@H](O)[C@H](O)[C@H]1O (some centres undefined) [euspeclibcmpd430] | -0.321 (inactive)
O=c1oc2cc(O)ccc2s1 [euspeclibcmpd1146] | 5.96 (active)
Oc1cc2cc(CCN3CCN(c4nsc5ccccc45)CC3)c(Cl)cc2[nH]1 [euspeclibcmpd1992] | -0.197 (inactive)
COC(=O)C[C@H]1C2(C)CC34OC5(C)O[C@@]6([C@H](OC(C)=O)C(OC(C)=O)[C@]7(C)C(C(C(=O)C(C)C)C(=O)O[C@H]7c7ccoc7)[C@@]6(O5)[C@H](OC(C)=O)[C@@]3(O)C2OC(=O)C(C)C)[C@]14C (some centres undefined) [euspeclibcmpd1593] | 0.648 (inactive)
COc1ccc(C(=O)/C=C/c2cccc(Cl)c2)cc1 | 0.75 (inactive)
CC=C(C(=CC)c1ccc(O)cc1)c1ccc(O)cc1 [euspeclibcmpd91] | 13.6 (active)
O=c1cc(-c2ccccc2)oc2c(O)c(O)ccc12 [euspeclibcmpd2237] | 4.14 (active)
O=C(CCc1ccccc1)NCCO | 1.29 (inactive)
Nc1ccc(S(N)(=O)=O)cc1 [euspeclibcmpd1042] | -0.418 (inactive)
CCOC(=O)O[C@]1(C(=O)COC(=O)CC)CCC2C3CC=C4CC(=O)C=C[C@]4(C)C3[C@@H](O)C[C@@]21C (some centres undefined) [euspeclibcmpd1145] | -0.25 (inactive)
Oc1c(Cl)cc(Cl)c(Cl)c1Cc1c(O)c(Cl)cc(Cl)c1Cl [euspeclibcmpd146] | 44.1 (active)
O=c1c(-c2ccc(O)cc2)coc2cc(O)ccc12 [euspeclibcmpd2265] | 0.00154 (inactive)
COC(=O)C1=C(C)N=C(C)C(C(=O)OCCN2CCN(C(c3ccccc3)c3ccccc3)CC2)C1c1cccc([N+](=O)[O-])c1 (stereo not drawn) [euspeclibcmpd869] | 5.13 (active)

SMILES | Srxn1-GFP intensity median modified Z-score
CC(=O)O[C@H]1C[C@@H](OC(C)=O)C(C)(C)C2C[C@@H](O)[C@]3(C)C(CC[C@@]4(C)[C@H](c5ccoc5)OC(=O)C5O[C@]543)[C@]21C (some centres undefined) [euspeclibcmpd1544] | 0.39 (inactive)
COc1ccc(-c2oc3cc(OC)c(OC)c(OC)c3c(=O)c2OC)cc1OC [euspeclibcmpd1579] | 0.934 (inactive)
CCCCOc1ccc(OCCCN2CCOCC2)cc1 [euspeclibcmpd396] | 2.42 (active)
C[C@]12C=CC(=O)CC1=CCC1C3C[C@@H](O)[C@](O)(C(=O)CO)[C@@]3(C)C[C@H](O)[C@@]12F (some centres undefined) [euspeclibcmpd302] | -0.809 (inactive)
CC(=O)OC1C[C@@]2(C)C(C[C@@H](O)C3[C@]2(C)CC[C@H]2[C@H](C)[C@H](O)CC[C@]32C)C1=C(CCC=C(C)C)C(=O)O (some centres undefined) [euspeclibcmpd136] | -0.739 (inactive)
CC(=O)[C@@]1(O)CCC2C3=CC(Cl)=C4CC(=O)C5CC5[C@]4(C)C3CC[C@@]21C (some centres undefined) [euspeclibcmpd1156] | -0.345 (inactive)
C=CC[S+]([O-])CC(N)C(=O)O (stereo not drawn) [euspeclibcmpd2346] | -0.228 (inactive)
CC(C)/N=c1\cc2n(-c3ccc(Cl)cc3)c3ccccc3[nH]c-2cc1=Nc1ccc(Cl)cc1 [euspeclibcmpd891] | 7.89 (active)
c1ccc2[nH]c(-c3cscn3)nc2c1 [euspeclibcmpd291] | -0.321 (inactive)
CN(C)C1C(=O)C(C(=O)NCN2CCCC2)C(=O)C2(O)C(=O)C3C(=O)c4c(O)cccc4C(C)(O)C3CC12 (centres undefined) [euspeclibcmpd1955] | -0.368 (inactive)
C#C[C@]1(OC(C)=O)CCC2C3CCC4=C[C@@H](OC(C)=O)CCC4C3CC[C@@]21C (some centres undefined) [euspeclibcmpd896] | 2.28 (active)
COC(=O)C(NC(=O)CCCCn1cnc2c(N)ncnc21)C(C)C (centres undefined) | 1.19 (inactive)
O=S(=O)(c1ccc(Cl)nc1)N(CC1CCCO1)C1CCSC1 (centres undefined) | 1.21 (inactive)
Cc1ccc(Cl)c(Nc2ccccc2C(=O)O)c1Cl [euspeclibcmpd2058] | 0.0269 (inactive)
N=c1[nH]c(F)nc2c1ncn2[C@@H]1O[C@H](COP(=O)(O)O)[C@@H](O)[C@@H]1O [euspeclibcmpd850] | 0.307 (inactive)
CC1OC(O[C@H]2/C=C/C=C/C=C/C=C/C=C/C=C/C=C/[C@H](C)[C@@H](O)[C@@H](C)[C@H](C)OC(=O)CC(O)CC(O)CCC(O)C(O)CC(O)C[C@]3(O)C[C@H](O)C(C(=O)O)C(C2)O3)C(O)[C@H](N)C1O (some centres undefined) [euspeclibcmpd24] | 1.97 (active)
CCCCCCCCCCCCCCCC(=O)OCC(O)CO (centres undefined) [euspeclibcmpd1622] | -0.224 (inactive)
CCCCc1c(O)n(-c2ccccc2)n(-c2ccccc2)c1=O [euspeclibcmpd235] | 0.115 (inactive)
C[C@]12C=CC(=O)CC1=CCC1C2[C@@H](O)C[C@@]2(C)C1CC[C@]2(O)C(=O)COP(=O)(O)O (some centres undefined) [euspeclibcmpd2287] | 0.582 (inactive)
COC(=O)C1CCN(C(=O)C(OC(=O)C2CCC(=O)NC2)C(C)C)CC1 (centres undefined) | 0.378 (inactive)
COc1ccc2c(c1)OCc1c-2oc2cc(OC)ccc12 [euspeclibcmpd1708] | 13.6 (active)
COc1ccc2c(c1OC)C(=O)O[C@H]2[C@H]1c2c(cc3c(c2OC)OCO3)CCN1C [euspeclibcmpd216] | 0.635 (inactive)
N=c1[nH]c(C(CCC(=O)O)C(=O)N=C2C(=O)N3C(C(=O)O)=CCS[C@H]23)cs1 (some centres undefined) [euspeclibcmpd717] | -0.318 (inactive)
